High-throughput results: PubChem, National Center for Advancing Translational Sciences (NCATS)
The list is not random: actives were taken first. Their share in the collection is about 2.4%.
AmpC inh no det: inhibitors of E. coli AmpC beta-lactamase without detergent. 71,000 compounds, 1.8% hits. AmpC nitrocefin hydrolysis, absorbance 480 nm, no detergent. P00811. Potency, µM (top dose mostly 28.7 µM), inactives show at the top dose activity change, negative = inhibition. AID 585; also: % of control where 0% means no effect
Target sequence (P00811 whole entry, looked up): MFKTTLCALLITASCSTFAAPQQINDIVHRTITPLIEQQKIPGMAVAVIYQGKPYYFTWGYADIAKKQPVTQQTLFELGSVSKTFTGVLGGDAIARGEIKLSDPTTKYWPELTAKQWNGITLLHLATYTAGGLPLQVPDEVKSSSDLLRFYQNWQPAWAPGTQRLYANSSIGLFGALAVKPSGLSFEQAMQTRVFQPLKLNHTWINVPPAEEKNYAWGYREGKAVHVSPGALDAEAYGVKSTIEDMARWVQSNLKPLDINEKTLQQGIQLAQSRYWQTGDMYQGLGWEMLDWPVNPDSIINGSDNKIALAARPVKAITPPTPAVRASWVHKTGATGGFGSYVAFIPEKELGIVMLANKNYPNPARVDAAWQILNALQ
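Enzyme, pH 7.0 phosphate. Compound titrations were pre-incubated with AmpC for 15 min at room temperature before nitrocefin (stock 800 uM) addition; product formation was recorded at 480 nm every 20 s for 4 min.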
SmPrx2 inh: inhibitors of Schistosoma mansoni peroxiredoxin 2; AID 448; Potency, µM; S. mansoni Prx2 activity coupled to TGR/GSH (TGR is thioredoxin glutathione reductase), NADPH fluorescence loss, qHTS; 65,000 compounds, 0.07% hits
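Purified S. mansoni TGR and Prx2 in pH 7.4 phosphate buffer with EDTA and Tween-20 were preincubated with compounds for 15 min. Further NADPH/GSH was added, then a 2.5 mM H2O2 aliquot initiated turnover, followed kinetically by NADPH fluorescence.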
AmpC inh det: AmpC beta-lactamase inhibition, detergent assay | purified AmpC, nitrocefin hydrolysis with detergent | Potency, µM (top dose mostly 28.7 µM), for the others: at the top dose activity change, negative = inhibition | 71,000 compounds, 0.09% hits; active = well fitted curve in the direction sought with a large enough effect; inconclusive = small, poorly fitted or top-dose-only effect; also: % is scaled to controls: 0 for no effect and ±100 for the full control effect
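E. coli AmpC (5.3 nM) in 20 mM phosphate pH 7.0 with 0.01% Triton X-100, preincubated 15 min RT with compound; nitrocefin (2 uL of 800 uM stock) hydrolysis followed by 480 nm absorbance every 20 s over 4 min.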
Anthrax LT inh: anthrax lethal toxin internalization inhibition; Potency, µM (top dose mostly 40 µM), for inactives: at the top dose activity change, negative = inhibition, actives largely listed as inhibitors; 70,000 compounds, 0.67% hits; AID 912; Cells, anthrax lethal toxin internalization, FRET ratio (460/530); also: % is scaled to controls: 0 for no effect and ±100 for the full control effect; nearly all actives have a fitted effect of over 50% in size
Active calls of the source: *; i = inactive; ? = inconclusive; nt = no result given; [ ] = remark or other dose. Unless noted, calls follow the shape of the full dose curve. Potency is read from the fitted curve at half-maximal effect.

SMILES	AmpC inh no det	SmPrx2 inh	AmpC inh det	Anthrax LT inh
O=C(CSc1nnc(Cc2cc(=O)[nH]c(=O)[nH]2)n1-c1ccc(Cl)cc1)NC1CCCC1	4µM*[single pt active]	>57	9%	4%
CC[C@H](C(=O)[C@H](C)[C@H](O)[C@H](C)CCc1ccc(C)c(O)c1C(=O)O)[C@H]1O[C@](CC)([C@@H]2CC[C@@](O)(CC)[C@H](C)O2)C[C@H]1C	11%[12.8 µM]	>57	-3%[12.8 µM]	0.32µM*
COc1ccc(OC)c(CN2C(=O)c3ccccc3C2C(=O)NCc2cccnc2)c1 (stereo unspecified)	4µM*[single pt active]	>57	11%	1%
O=c1cc(-c2ccc(O)c(O)c2)oc2cc(O[C@@H]3O[C@@H](CO)[C@@H](O)[C@@H](O)[C@H]3O)cc(O)c12	-10%	>26	-1%	?
O=C(Nc1ccc(N2CCN(C(=O)c3ccco3)CC2)c(Cl)c1)c1cc2ccccc2o1	18%	>57	-4%	?
CC1C(c2ccccc2)N(C)CCC12NC(=O)NC2=O (stereo unspecified)	7%	>57	-3%	6%
Nc1nc2c(s1)CCc1c-2cnn1-c1ccccc1	6%	>57	-7%	10µM*
COc1ccc(Br)cc1C1CC(=O)N2CN(Cc3ccccc3)CSC2=C1C#N (stereo unspecified)	2µM*	>57	9%	?
CCOc1cccc(-c2nnc3sc(COc4ccc(Cl)cc4)nn23)c1	7.9µM*	>57	-1%	-3%
COc1cc(-c2nc(-c3ccc(Br)o3)no2)cc(OC)c1OC	4µM*[single pt active]	>57	15%	-24%
CN(Cc1ccco1)c1ncncc1-c1cccnc1	16%	>57	7%	-5%
CCN1CCN(C(=O)C(NS(=O)(=O)c2ccc3nc(C)sc3c2)C(C)C)CC1 (stereo unspecified)	13%	>57	9%	0%
CCCNC(=O)CS(=O)Cc1nc(-c2ccccc2C)oc1C (stereo unspecified)	4µM*[single pt active]	>57	13%	?
COC(=O)C1=C(C)N(Cc2ccccc2)[C@]23O[C@](C(=O)OC)(C(=O)N2C1c1ccccc1)C1C(=O)N(C)C(=O)C13 (stereo partly specified)	nt	nt	nt	-7%[8 µM]
C[C@@H]1NCC[C@H](CC(=O)O)[C@H]1CC(=O)O	-14%[5.75 µM]	>57	-3%[5.75 µM]	-5%[8 µM]
Cc1ccc(S(=O)(=O)OC[C@@H]2CN3[C@H](c4ccc(Br)cc4)[C@H](C)CC[C@H]3C(=O)O2)cc1	nt	nt	nt	-1%[8 µM]
Cc1nc2ccc(S(=O)(=O)NC(C(=O)NCc3ccco3)C(C)C)cc2s1 (stereo unspecified)	4µM*[single pt active]	>57	14%	-9%
FC(F)(F)c1ccccc1-c1cc(N2CCNCC2)ncn1	-2%	>57	11%	9%
Cn1c(C(C#N)C(=O)c2sc3ccccc3c2Cl)nc2ccccc21 (stereo unspecified)	13µM*	>57	-1%	?
CCCCC/C=C\C/C=C\C/C=C\C/C=C\CCCC(=O)Nc1ccc(O)cc1	10µM*	>57	-10%	?
Cc1ccc(-n2c(=O)c3sccc3n(CC(=O)NCc3ccco3)c2=O)cc1	-20%	>57	10%	8%
O=C1c2ccccc2C(Nc2cccnc2)N1Cc1ccc2c(c1)OCO2 (stereo unspecified)	3.2µM*[single pt active]	>57	13%	0%
COc1ccc(-n2c(Cc3cc(=O)[nH]c(=O)[nH]3)nnc2SCC(=O)Nc2ccccc2)cc1	?	>57	11%	?
CC1CCC2C(=O)N3C(CCC(C)[C@H]3c3cccc(N4CCCC4=O)c3)C(=O)N2C1c1cccc(N2CCCC2=O)c1 (stereo partly specified)	nt	nt	nt	1%[8 µM]
O[C@@H](c1cc(-c2ccccc2)nc2c1ccc1ccccc12)[C@@H]1CCCCN1	12%[5.75 µM]	>57	14%[5.75 µM]	-10%[8 µM]
SMILES	AmpC inh no det	SmPrx2 inh	AmpC inh det	Anthrax LT inh
COc1ccc(CNc2nc(-c3c(C)noc3C)nc3ccccc23)c(OC)c1	14%	>57	6%	?
Cc1cc(C)cc(NC(=O)CSc2nnc(Cn3c(=O)sc4ccccc43)n2C)c1	4µM*[single pt active]	>57	9%	-1%
CCOC(=O)c1cnc2c(C#N)c(C)nn2c1C	-7%	>57	-5%	-5%
Cc1ccnc(N2C(=O)c3ccccc3C2Nc2cccc(C)c2C)c1 (stereo unspecified)	13%	>57	10%	-5%
COc1cc(-c2nc(-c3cccc(C)c3)no2)cc(OC)c1OC	68%	nt	-1%	?
CCC(C)NC(=O)CC1Oc2ccc(C)cc2NC1=O (stereo unspecified)	4µM*[single pt active]	>57	13%	-3%
CCn1cc(C(=O)NCCCOC)c(=O)c2cc(S(=O)(=O)N(C)C)ccc21	3.2µM*[single pt active]	>57	13%	-1%
COc1ccccc1-c1ccc2ncnc(Nc3ccccc3)c2c1	51%	>57	5%	?
O=C(Nc1nc(-c2ccccn2)cs1)c1ccc(Cl)s1	-1%	>57	6%	6.3µM*
COc1cc2cc(C(c3nnnn3C3CCCC3)N3CCc4ccccc43)c(=O)[nH]c2cc1OC (stereo unspecified)	118%	>57	20%	?
CCn1c(SCC(=O)N2CCOCC2)nc(O)cc1=O	4µM*[single pt active]	>57	13%	-5%
Cc1oc(-c2cccs2)nc1CS(=O)CC(=O)NCCc1ccccc1 (stereo unspecified)	10%	>57	7%	-15%
O=C(CCl)c1ccccc1	-13%	nt	4%	13µM*
CCCC[C@@H]1C[C@H]1C(NC(=O)c1cccnc1)c1ccc(Cl)cc1 (stereo partly specified)	114%	i	-4%	?
CNc1nc(Nc2ccc(C(C)=O)cc2)nc(OC(C(F)(F)F)C(F)(F)F)n1	38%	>57	2%	10µM*
CN(C)C(=O)c1ccc(-c2nc(NCc3cccs3)c3ccccc3n2)cc1	87%	>57	6%	-17%
COc1ccc(-c2nc(CS(=O)CC(=O)N3CCCC3)c(C)o2)cc1 (stereo unspecified)	4µM*[single pt active]	>57	14%	15%
Cc1cccc(-c2nc(CS(=O)CC(=O)NC3CCCC3)c(C)o2)c1 (stereo unspecified)	4µM*[single pt active]	>57	11%	0%
C/C(N)=C(/C#N)C(=O)CSc1nnc(COc2ccccc2Cl)o1	3%	>57	-5%	-5%
O=C(CCc1ccccc1)N1CCN(CCO)CC1	4µM*[single pt active]	>57	11%	-8%
CCOC(=O)CNc1c(N2CCN(c3ccccn3)CC2)c(=O)c1=O	4µM*[single pt active]	>57	10%	-5%
COc1ccc(C2C(C(C)=O)=C(C)Nc3ncnn32)cc1OC (stereo unspecified)	-5%	>57	0%	?
COc1ccc(C(=O)CCC(=O)N2CCN(c3ccc(N4CCOCC4)nn3)CC2)cc1	68%	>57	10%	5%
COc1ncc2nc(-c3ccc(Cl)cc3)c(=O)n(C[C@H]3CCCO3)c2n1	47%	>57	0%	-17%
Cn1nc(-c2ccc(Cl)cc2)c2cc(C(=O)NCCN3CCOCC3)sc21	146%	>57	14%	?
CCCc1ccc(OCc2ccc(C(=O)N3CCN(c4ccccn4)CC3)o2)c(OC)c1	125%	>57	-5%	13µM*
COCC(=O)Nc1c(I)c(C(=O)NC[C@@H](O)CO)c(I)c(C(=O)N(C)C[C@@H](O)CO)c1I	-3%[12.8 µM]	>57	18%[12.8 µM]	5%[3.58 µM]
CCCN(CCC)CCCNC(=O)c1cc2c(=O)n(C)c3ccccc3c2n1C	18%	>57	17%	3.2µM*
